# Compound activity as filed in PubChem.
# Rab9 promoter act – Rab9 promoter activation; Huh7 Rab9 promoter-luciferase reporter, luminescence, 24 h; AID 485297; 320,000 tested, 2.8% active; Potency, µM (top dose mostly 9.22 µM), without a hit: at the top dose activation, negative = inhibition, usual class: activators; also: % of control where 0% means no effect; nearly all actives have a fitted effect of over 60% in size
#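 Luminescence read-out: Huh7 cells stably expressing Rab9-luciferase, treated 24 h with compound at 37 °C, then lysed with luciferase reagent for 10 min at ambient before reading.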
# FLuc counter – counter-screen for miR-21 project: firefly luciferase inhibitors or activators; P08659; purified FLuc, Km substrates, luminescence inhibition; Potency, µM (highest dose often 57.5 µM), without a hit: at the highest dose activity change, negative = inhibition, usual class: inhibitors; 360,000 tested, 6.9% active;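 also: plate controls were vehicle for no effect and reference inhibitor for full effect; nearly all actives have a fitted effect of over 55% in size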
# Target sequence (P08659 whole entry, looked up): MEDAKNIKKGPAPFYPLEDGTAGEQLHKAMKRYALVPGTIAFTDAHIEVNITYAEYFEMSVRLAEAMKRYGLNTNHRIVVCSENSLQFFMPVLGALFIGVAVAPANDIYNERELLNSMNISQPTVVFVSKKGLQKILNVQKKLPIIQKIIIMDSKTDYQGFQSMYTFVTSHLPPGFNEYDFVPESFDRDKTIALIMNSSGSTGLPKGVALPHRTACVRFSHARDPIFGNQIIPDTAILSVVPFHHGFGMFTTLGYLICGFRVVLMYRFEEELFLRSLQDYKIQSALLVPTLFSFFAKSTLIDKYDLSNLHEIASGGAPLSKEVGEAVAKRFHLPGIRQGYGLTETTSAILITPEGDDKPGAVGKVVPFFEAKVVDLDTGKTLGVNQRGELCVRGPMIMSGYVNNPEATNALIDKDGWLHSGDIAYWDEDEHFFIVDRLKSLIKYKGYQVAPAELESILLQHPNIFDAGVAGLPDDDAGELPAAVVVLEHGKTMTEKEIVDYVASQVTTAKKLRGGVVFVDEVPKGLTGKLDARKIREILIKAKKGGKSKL
#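 Purified P. pyralis luciferase, 10 nM final, with Km-level 10 uM D-luciferin and 10 uM ATP in 50 mM Tris acetate pH 7.5, 10 mM Mg acetate, 0.01% Tween-20, 0.05% BSA; 6-point qHTS titration about 60 µM downward; luminescence read.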
# KinaseGlo FLuc – Kinase-Glo luciferase inhibition (counter-screen). Kinase-Glo luciferase, ATP luminescence, 8 min. Potency, µM (series often up to 38.3 µM), for inactives: top-dose activity change, negative = inhibition, actives largely listed as inhibitors. 200,000 tested, 0.28% active; also: % is scaled to controls: 0 for no effect and ±100 for the full control effect; nearly all actives have a fitted effect of over 60% in size
#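 Inhibition of Kinase-Glo luciferase light generation was assessed at 10 uM ATP in pH 7.2 imidazole buffer, with luminescence measured after eight minutes at ambient temperature.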
# ELG1 genotoxic – inducers of genotoxicity in HEK293T ELG1-luciferase cells; AID 504466; 330,000 tested, 1.3% active; HEK293T ELG1-luciferase reporter, luminescence, 16 h; Potency, µM (series often up to 46 µM), without a hit: at the top dose activity change, positive = activation, most hits filed as activators; also: % of control where 0% means no effect; nearly all actives have a fitted effect of over 60% in size
#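 Genotoxic stress is detected as increased luminescence from luciferase-tagged ELG1 in HEK293T cells, measured with ONE-Glo after a 16 hr treatment at 37 °C.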
# SMN2 splice enh – enhancers of SMN2 splice variant expression | HEK293 SMN2-luciferase splicing reporter, luminescence, 30-36 h | Potency, µM (top dose mostly 46.1 µM), for inactives: at the highest dose activity change, positive = activation, most hits filed as activators | 210,000 tested, 2.8% active; also: % of control where 0% means no effect; nearly all actives have a fitted effect of over 55% in size
#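 HEK293 cells carry an SMN2 minigene-luciferase reporter in which exon 7 inclusion puts luciferase in frame. Cells were seeded at 2000 cells/well, attached for 10-12 hours, then exposed to compounds for 30-36 hours at 37C before ONE-Glo luminescence.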
# NPC1 prom act – NPC1 promoter activation. Huh7 NPC1 promoter luciferase reporter, 24 h. Potency, µM (doses to about 9.22 µM), inactives show top-dose activation, usual class: activators. 320,000 tested, 2.4% active. AID 485313; also: % of control where 0% means no effect; nearly all actives have a fitted effect of over 60% in size
#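 Compounds in DMSO were transferred onto Huh7 NPC1-luciferase reporter cells pre-incubated 2 h; after 24 h at 37 °C, Amplite reagent was dispensed and luminescence recorded 10 min later.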
# * marks the source's active call; other numbers are inactive results; ? = inconclusive; · = not tested or not shown; [ ] = dose if it differs, or a comment. Shown are actives, neighbours in structure and some others; about 7.5% of the full set was active somewhere. Calls follow the shape of the dose curve; as a rule, active = well fitted curve in the direction sought with a large enough effect; inconclusive = small, poorly fitted or top-dose-only effect, or another doubt; inactive = no such curve, though single readings can be large; an effect the other way counts as inactive or inconclusive. Potency is read from the fitted curve at half-maximal effect.
SMILES,Rab9 promoter act,FLuc counter,KinaseGlo FLuc,ELG1 genotoxic,SMN2 splice enh,NPC1 prom act
CCCCOC(=O)Nc1nnc(C(C)C)s1,2.24µM*,?,0.1%,?,?,2.82µM*
Cc1cccc(CCNC(=O)CCc2c(C)nc3c(c(C)nn3-c3ccccc3)c2C)c1,·,-17.2%,·,·,4.6%,·
O=C(/C=C/c1ccco1)Nc1cccnc1,?,19µM*,-28.2%,?,?,?
COc1cc(OC)c(NC(=O)CSc2nccn2C)cc1Cl,·,0.8%,·,·,-8.7%,·
COCCOC(=O)c1c(C)n(S(=O)(=O)c2ccc(C)cc2)c2ccc(NS(=O)(=O)c3ccc(C)cc3)cc12,·,5.0%,·,·,20.5%,·
O=C(Cc1ccccc1)N/N=C/c1ccc2c(c1)OCO2,3.98µM*,15.1µM*,-0.6%,?,15.8µM*,2.51µM*
O=C(N/N=C/c1ccccn1)c1cc([N+](=O)[O-])cc([N+](=O)[O-])c1,-1.7%,-7.8%,3.6%,6.3%,-3.7%,-2.6%
Cc1nn(CC(=O)Nc2ccc(C(C)C)cc2)c(=O)c2c(C)n(-c3ccc(Cl)cc3)nc12,·,-16.5%,·,·,·,·
c1ccc(SCc2nc3ccccc3[nH]2)nc1,?,21.3µM*,-8.4%,?,6.0%,?
Cc1ccc(-n2ncc3c(NCc4ccco4)ncnc32)cc1C,3.55µM*,13.5µM*,-2.6%,?,15.8µM*,2.82µM*
COc1ccc(NC(=O)c2cc3ccccc3o2)cc1S(=O)(=O)N1CCCCC1,·,·,·,-8.1%,·,·
COc1ccc(NC(=O)c2ccc(-c3nc(CSc4ccc(C)cc4)c(C)o3)cc2)cc1Cl,·,-7.4%,·,·,·,·
Cc1ccc(Nc2nc(N/N=C/c3c[nH]c4ccccc34)nc(N3CCOCC3)n2)cc1,1.2%,?,2.8%,-7.6%,8.3%,0.0%
COc1ccc(N=Nc2nc(-c3ccccc3)c(-c3ccccc3)[nH]2)cc1,-3.6%,9.53µM*,-0.9%,-8.3%,1.7%[1.84 µM],-0.1%
CC(=O)Nc1nc(C)c(C(C)=O)s1,9.2%,-0.5%,-0.9%,-4.6%,1.9%,-2.0%
O=C(CN1CCCc2ccccc21)N/N=C/c1ccc(O)cc1O,-18.3%,15.1µM*,2.1%,20.6µM*,-2.9%,-12.8%
Cn1c(SCc2ccccc2F)nnc1-c1cnccn1,3.16µM*,?,·,?,·,?
Cn1ccsc1=NC(=O)c1ccc(Cl)c([N+](=O)[O-])c1,-0.9%[1.84 µM],?,·,15.0%,·,2.4%
C/C=C/C(=O)N1CC2(CC(c3cccc(NC(=O)COc4ccc(Cl)cc4)c3)=NO2)C[C@@H]1C(N)=O (stereo not given in full),-6.0%,19µM*,·,-4.3%,·,?
CCOC(=O)c1sc(NC(=O)c2ccc(S(=O)(=O)N(C)C)cc2)nc1C,-12.4%,-17.2%,-0.3%,4.0%,?,-15.2%
COc1ccccc1CNC(=O)C1CCN(C2=NS(=O)(=O)C(c3ccc(C)c(C)c3)=C2C)CC1,·,3.4%,·,·,·,·
CC(=O)N1CCCc2cc(S(=O)(=O)N(C)CC(=O)Nc3cccc(C)c3C)ccc21,·,-8.1%,·,·,·,·
Cc1cnc(SCc2ccc(Cl)cc2Cl)[nH]c1=O,-3.0%,21.3µM*,·,8.2%,·,-0.7%
CCc1nnc(SC(CC)C(=O)Nc2cccc(OC)c2)c2cc3oc(C)cc3n12 (stereo not given),·,3.7%,·,·,·,·
Cc1oc2cc3oc(=O)c(CCC(=O)NCCC(=O)O)c(C)c3cc2c1C,0.2%,12µM*,·,10.6%,·,-3.9%
SMILES,Rab9 promoter act,FLuc counter,KinaseGlo FLuc,ELG1 genotoxic,SMN2 splice enh,NPC1 prom act
Cc1ccc(-c2csc(N/N=C/c3ccco3)n2)cc1,?,9.53µM*,-1.0%,14.7%,26.4%,?
Cc1ccc2cc3c(nc2c1)OCC3,0.7%,-29.1%,·,9.1%,·,3.7%
COc1ccc(Cl)cc1NC(=O)Cn1ncc2c3ccccc3n(Cc3ccccc3)c2c1=O,·,-6.6%,·,·,0.4%,·
CC(C)Nc1ncnc2c1cnn2-c1ccc(Cl)cc1,0.316µM*,0.536µM*,-3.3%,0.366µM*,1.26µM*,0.282µM*
Cc1ccc(NC(=O)c2oc3ccccc3c2COC(C)C)cc1S(=O)(=O)N1CCOCC1,·,·,·,-5.5%,·,·
COCCn1c(=S)[nH]c2sc3c(c2c1=O)CCC(C)C3 (stereo not given),2.9%,16.9µM*,·,-6.7%,·,-1.3%
Cc1cc(/C=c2\sc3nc4ccccc4n3c2=O)c(C)n1-c1ccc(C(=O)O)cc1,16.4%,15.1µM*,3.1%,4.7%,-22.4%,?
CCOC(=O)c1c(S(=O)(=O)N2CCC(C(=O)Nc3ncccc3C)CC2)c(C)n(C)c1C,·,0.7%,·,·,·,·
Cn1c(SCC(=O)N2CCOCC2)ncc(C(=O)Nc2ccccc2)c1=O,·,0.5%,·,·,·,·
CCOC(=O)Cc1csc(NC(=O)c2sc3nc4c(C)cc(C)cc4cc3c2N)n1,22.3%,?,0.9%,?,22.4µM*,18.1%
Cc1cc(C(=O)N/N=C/c2ccc(N(C)C)o2)cs1,3.9%,?,·,18.3%,·,0.3%
O=C(Nc1nc2ccccc2s1)c1c(F)cccc1Cl,?,23.9µM*,·,?,·,?
C=CCn1c(C)cc(-c2csc(NCC)n2)c1C,-3.7%,15.1µM*,-10.2%,-7.7%,·,23.3%
CN(Cc1cn(-c2ccccc2)nc1-c1cc2ccccc2o1)C(=O)CCC(=O)O,27.0%,3.01µM*,3.5%,?,4.6%,17.3%
Cc1ccc(N2CC(NC(=O)c3ccc(S(=O)(=O)N4CCCC4)cc3)CC2=O)cc1 (stereo not given),·,-3.1%,·,·,·,·
COc1cccc(NC(=O)COc2ccccc2C(N)=O)c1,2µM*,2.39µM*,?,7.94µM*,3.98µM*,2.82µM*
CC1=C/C(=C(/c2ccc(O)c(C)c2)c2ccccc2S(=O)(=O)O)C=CC1=O,-5.9%,?,·,-1.1%,·,-5.0%
COc1ccc(C(=O)Nc2ccc(Cl)c(Cl)c2)c(OC)n1,?,0.953µM*,-8.1%,?,3.16µM*,2.6%
O=C(Nc1ccc(Cl)c(Cl)c1)c1ccncc1,22.3%,?,-4.0%,6.9%,17.6%,26.0%
COc1ccc2oc(=N)c(C(=O)Nc3ccc(C)cc3)cc2c1,?,?,·,11.3%,·,23.4%
COc1ccc(/C=N/NC(=O)c2cccc([N+](=O)[O-])c2)cc1O,-3.6%,21.3µM*,-3.9%,5.2%,-0.3%,-2.7%
CC(=O)N1CCN(c2ccc(Nc3ncnc4c3oc3ccccc34)cc2)CC1,12.6%,23.9µM*,-4.1%,-10.1%,-43.1%,18.5%
COc1cc(-c2nnc(CSc3nnc(Nc4ccc(Oc5ccccc5)cc4)s3)o2)cc(OC)c1OC,14.3%,9.53µM*,-0.7%,-2.4%,12.6%,15.3%
Cc1noc(C)c1C(=O)Nc1nnc(-c2ccccc2)s1,6.1%,15.1µM*,-0.4%,2.4%,-21.8%,5.3%
CC(N=C1NS(=O)(=O)c2ccccc21)C(=O)N1CCc2ccccc2C1 (stereo not given),26.8%,-12.1%,-1.0%,4.0%,10.4%,19.1%
O=C(N/N=C/c1ccccn1)c1ccc(Br)cc1,?,10.7µM*,-6.2%,?,9.3%,?
O=C(Nc1ccc(NC(=S)NC(=O)c2ccco2)cc1)c1ccccc1,13.1%,1.1%,·,14.6%,·,-2.8%
